Several values for one entry are separate records, joined by “and”; a condition that tells them apart may be missing. Identical values can stand only once. Unmarked numbers belong to inactive results. Activity calls are given as the source filed them.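 Rule for the calls: active = GFP response vs DMSO above 150% with enough events counted; inconclusive = fewer than 70 events counted for a yeast strain; inactive = the rest.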

This experiment is described as follows: MEP2-GFP expression modulation in yeast, confirmation, flow cytometry, third cherry pick, S. cerevisiae (AID 504321).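 Note: median per-cell GFP fluorescence by flow cytometry across all yeast cells; ratio of sample to DMSO median GFP so 100% equals the DMSO level.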 The following applies: S. cerevisiae MEP2-GFP strain, 3 h, at 10 µM, active compounds read high.
With `COCC(C)NC(=O)CCS(=O)(=O)c1nc(-c2ccc(OC)cc2)cc(C(F)(F)F)n1` (stereo not drawn), the GFP response vs DMSO was 112%. In the case of `C/C(=N\NC(=O)c1ccccc1)c1ccccc1F` it was 116%; in that of `Cc1ccc(Nc2cc(=O)[nH]c(=O)[nH]2)cc1C`, 114%. For the compound `COc1ccccc1-c1cc(C(F)(F)F)nc(S(=O)(=O)CCCC(=O)NC(C)C)n1`, the GFP response vs DMSO was 110%. `Cc1cc(C)c(NC(=O)CC(=O)c2ccccc2)c(Cl)c1`: the GFP response vs DMSO was 105%. Regarding `O=C(Nc1ccccc1)O/N=C1/CCCc2occc21`, the GFP response vs DMSO was 112%. Take `Cc1nc2c(O)cccc2cc1CO`: the GFP response vs DMSO is 103%.

`CS(=O)(=O)c1nc(-c2ccc(F)cc2)cc(C(F)(F)F)n1`: the GFP response vs DMSO was 133%. With `O=C(Nc1ccccc1)ON=C1c2ccccc2-c2ccccc21`, the GFP response vs DMSO was 99%. As for `Cc1ccc(C(=O)/C=C/Nc2cccc(O)c2)cc1`, the GFP response vs DMSO is 116%.

Regarding `O=C(N/N=C/c1ccccc1F)c1cccc2ccccc12`, the GFP response vs DMSO is 108%. In the case of `CC(=O)NCCOc1cccc2cccnc12` it was 110%.

In the case of `Cc1cc(C)c2ccc(N)nc2c1O`, the GFP response vs DMSO was 108%. Consider `CC1=CN2C(=N)/C(=C/c3ccc([N+](=O)[O-])o3)C(=O)N=C2S1`, for which the GFP response vs DMSO is 5270% (active). Turning to `COC(=O)c1cc(=O)c2cccc(OC)c2[nH]1`, the GFP response vs DMSO was 110%. Take `O=C(Nc1ccc(-c2nc3ccccc3o2)cc1)c1cccnc1`: the GFP response vs DMSO is 103%. The figure for `COc1ccc(-c2cc(C(F)(F)F)nc(S(C)(=O)=O)n2)cc1OC` is 114% and 121%; for `CSc1nc(Nc2ccc(Cl)cc2)c(C#N)c(=O)[nH]1` it is 108%.

(Values after PubChem BioAssay AID504321 (NMMLSC, 2011).)
